# Data taken from PubChem BioAssay.
# “And” between values parts separate entries of the source, which are not always exact repeats. Equal values may be shown once. The source made the active and inactive calls. Cut-off read from the data, not from the text of the source, unless noted: active = inhibition above about 80%; inactive = the rest.
# Tests used:
# [1] = circadian clock period modulators, cell-based, LOPAC library, luminescence reporter (AID 2774; call rule not given here;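 note: values are relative to mean of DMSO wells on each plate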); settings: circadian reporter cells, at 7 µM, actives lie on both sides
# [2] = antimalarial activity against Dd2 strain (AID 2302;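 active = growth inhibition above 50% at the single 2 µM test dose, taken to imply half-maximal potency below 2 µM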;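 note: 0% = DMSO untreated growth and 100% = chloroquine plus artemisinin killed control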); settings: P. falciparum Dd2 in RBCs, LDH growth readout, 72 h; at 2 µM; stronger effect = higher value
# [3] = HepG2 cytotoxicity, primary screen, cytotoxicity control for P. falciparum antimalarial project, cell-based, ATP luminescence (AID 2303;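 active = inhibition above 50%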;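 note: 0% = DMSO wells and 100% = digitonin-killed cells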); settings: HepG2 viability, 24-48 h, at 10 µM, stronger effect = higher value
# [4] = biological target: L-lactate dehydrogenase (Plasmodium falciparum (isolate CDC / Honduras)) (UniProt Q27743); test: PfLDH activity inhibition – cell lysate, 3D7 strain, counter-screen for P. falciparum growth inhibition project (AID 2304; call rule not given here;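 note: 0% = vehicle and 100% = reference inhibitor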); settings: P. falciparum 3D7 crude extract, LDH APAD/NBT absorbance; at 2 µM; stronger effect = higher value
# Chain of L-lactate dehydrogenase (Plasmodium falciparum (isolate CDC / Honduras)) (Q27743 whole entry, looked up): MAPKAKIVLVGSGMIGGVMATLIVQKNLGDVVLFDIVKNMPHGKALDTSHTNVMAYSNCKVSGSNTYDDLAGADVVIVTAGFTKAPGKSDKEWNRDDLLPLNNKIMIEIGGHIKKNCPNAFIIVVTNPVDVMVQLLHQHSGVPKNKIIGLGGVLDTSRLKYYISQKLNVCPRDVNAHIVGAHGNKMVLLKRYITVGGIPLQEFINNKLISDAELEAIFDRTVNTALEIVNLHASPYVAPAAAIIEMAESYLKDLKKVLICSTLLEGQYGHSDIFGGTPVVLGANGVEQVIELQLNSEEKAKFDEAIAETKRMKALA
# [5] = inhibition of 3D7 malaria parasite growth – strain 3D7 (AID 2306; call rule not given here;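 note: 0% = DMSO wells and 100% = chloroquine plus artemisinin control wells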); settings: P. falciparum 3D7 erythrocytic growth, LDH absorbance, 72 h; at 2 µM; stronger effect = higher value
# [6] = LFS_MB_P medulloblastoma growth inhibition, cell-based, chromothripsis tumors, cisplatin or BGB combos (AID 1671449); settings: LFS_MB_P medulloblastoma cells;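 note: cells exposed for 96 hours; 0% = vehicle DMSO and 100% = killing by high DMSO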
# [7] = HDN33 neuroblastoma growth inhibition, cell-based, chromothripsis tumors, cisplatin or BGB combos (AID 1671450); settings: HDN33 neuroblastoma cells, stronger effect = higher value;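 note: cells exposed to compound for four days; 0% = vehicle DMSO and 100% = cell killing by high DMSO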
# [8] = ICB984 medulloblastoma cell growth inhibition, synergistic combos for chromothripsis tumors, cisplatin or BGB combos (AID 1671451; call rule not given here;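 note: cells exposed for 96 hours before readout; 0% = vehicle DMSO and 100% = killing by high DMSO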); settings: ICB984 medulloblastoma cells, drug combinations, stronger effect = higher value
# [9] = LFS_MB_1R medulloblastoma cell growth inhibition, synergistic combos for chromothripsis tumors, cisplatin or BGB combos (AID 1671452); settings: LFS_MB_1R medulloblastoma cells, stronger effect = higher value;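 note: cells exposed for 96 hours before readout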
# [10] = HTB85 osteosarcoma cell growth inhibition, synergistic combos for chromothripsis tumors, BGB or cisplatin IC20 combos (AID 1671453); settings: HTB85 osteosarcoma cells, drug combinations, stronger effect = higher value;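 note: cells exposed for 96 hours before readout; 0% = vehicle DMSO and 100% = high DMSO killing control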
# [11] = CRL2098 osteosarcoma cell growth inhibition, synergistic combos for chromothripsis tumors, BGB or cisplatin IC20 combos (AID 1671454); settings: CRL2098 osteosarcoma cells, drug combinations, stronger effect = higher value;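 note: cells exposed for 96 h before readout; 0% = vehicle DMSO and 100% = killing by high DMSO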
# [12] = HD-MB03 medulloblastoma cell growth inhibition, synergistic combos for chromothripsis tumors, BGB or cisplatin IC20 combos (AID 1671455; in the data active = inhibition above about 83%;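 note: 0% = vehicle DMSO and 100% = high DMSO as cytotoxic control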); settings: HD-MB03 medulloblastoma cells, stronger effect = higher value
# [13] = UWB1.289 ovarian carcinoma cell growth inhibition, synergistic combos for chromothripsis tumors, BGB or cisplatin combos (AID 1671456); settings: UWB1.289 ovarian carcinoma cells, stronger effect = higher value;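 note: cells exposed to compound for four days; 0% = vehicle DMSO and 100% = killing by high DMSO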
# [14] = LFS_MB_2R medulloblastoma cell growth inhibition, synergistic combos for chromothripsis tumors, cisplatin combos (AID 1671457); settings: LFS_MB_2R medulloblastoma cells, stronger effect = higher value;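 note: cells exposed to compound for four days before readout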
# [15] = MDA-MB-436 breast carcinoma cell growth inhibition, synergistic combos for chromothripsis tumors, BGB or cisplatin combos (AID 1671458; call rule not given here;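 note: cells exposed for 96 hours; 0% = vehicle DMSO and 100% = killing by high DMSO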); settings: MDA-MB-436 breast carcinoma growth inhibition, drug combinations, stronger effect = higher value
# [16] = UWB1.289_BRCA1 ovarian cancer growth, cell-based, BGB or cisplatin combinations (AID 1671459); settings: UWB1.289 BRCA1 ovarian carcinoma, drug combinations, stronger effect = higher value
# [17] = human astrocyte viability loss, single and combined drugs, cytotoxicity control for chromothriptic childhood tumor combination screen, cell-based, BGB or cisplatin IC20 combos (AID 1671460); settings: Human astrocytes, drug combinations, stronger effect = higher value;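 note: cells exposed to compounds for 96 hours before viability readout; 0% = vehicle and 100% = killing control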
# [18] = growth inhibition of BT084 medulloblastoma cells, cell-based, ICGC_MB145, cisplatin and BGB IC40 combos (AID 1671461); settings: drug combinations, stronger effect = higher value;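 note: cells exposed to drugs for 96 hours; 0% = vehicle DMSO and 100% = high DMSO full killing control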
# [19] = growth inhibition of RCMB18 medulloblastoma cells, cell-based, cisplatin and BGB IC40 combos (AID 1671462); settings: stronger effect = higher value;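 note: cells exposed to compound for four days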
# [20] = growth inhibition of CRL1545 osteosarcoma cells, cell-based, cisplatin and BGB IC20 combos (AID 1671464); settings: stronger effect = higher value;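 note: cells exposed to compound for 96 hours before readout; 0% = vehicle DMSO and 100% = high DMSO killing control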
# [21] = measured here: combination with BGB IC40, at 0.05 µM
# [22] = measured here: with BGB IC20 combination, at 0.5 µM
# [23] = measured here: with cisplatin IC20 combination, at 0.5 µM
# [24] = measured here: combination with cisplatin, at 0.5 µM
# [25] = measured here: combination with cisplatin, at 5 µM
smiles,measurement,setting,value
COc1ccc2[nH]cc(CCN(C)C)c2c1,period change,[1],0.045 h (inactive)
COC(=O)c1ccc(CC(C)NCC(O)c2cccc(C(F)(F)F)c2)cc1 (stereo not drawn),growth inhibition,[2],87% (active) and 73% (active)
same,inhibition,[3],-8% (inactive) and -9% (inactive)
same,inhibition,[4],-4% (inactive) and -1% (inactive)
same,growth inhibition,[5],97% (active) and 94% (active)
Cc1c(N)nc(C(CC(N)=O)NCC(N)C(N)=O)nc1C(=O)NC(C(=O)NC(C)C(O)C(C)C(=O)NC(C(=O)NCCc1nc(-c2nc(C(=O)NCCC[S+](C)C)cs2)cs1)C(C)O)C(O[C@@H]1O[C@@H](CO)[C@@H](O)[C@H](O)[C@@H]1O[C@H]1O[C@H](CO)[C@@H](O)[C@H](OC(N)=O)[C@@H]1O)c1cnc[nH]1 (stereo partly drawn),inhibition,"[6]; at 0.5 µM, stronger effect = higher value",-26.9% (inactive) and -11.5% (inactive)
same,inhibition,"[6]; measured here: combination with BGB IC20, at 0.005 µM",28.9% and -33.7%
same,inhibition,"[6]; measured here: combination with BGB IC40, at 0.005 µM",-4.08% and -32.1%
same,inhibition,[6]; [21],1.25% and -43.8%
same,inhibition,"[6]; measured here: combination with cisplatin, at 0.5 µM, stronger effect = higher value",-37.7% and -28%
same,inhibition,"[6]; measured here: combination with cisplatin, at 5 µM, stronger effect = higher value",-0.936% and -58.3%
same,inhibition,"[7]; BGB combo, at 5 µM",94.9% and 96.7%
same,inhibition,[7]; at 0.5 µM,56.2% (inactive) and 63.6% (inactive)
same,inhibition,"[7]; cisplatin combo, at 5 µM",90% and 97.3%
same,inhibition,[7]; [22],57.4% and 65.6%
same,inhibition,[7]; [23],46.8% and 53.3%
same,inhibition,"[7]; single agent, at 5 µM",95% and 97.6%
same,inhibition,"[8]; BGB IC20 combo, at 0.005 µM",15.2% and 12.8%
same,inhibition,"[8]; BGB IC40 combo, at 0.005 µM",-5.04% and -17.2%
same,inhibition,"[8]; BGB IC40 combo, at 0.05 µM",2.59% and -11.2%
same,inhibition,[8]; at 0.5 µM,-18.3% (inactive) and -34.3% (inactive)
same,inhibition,"[8]; cisplatin combo, at 0.05 µM",-0.135% and -15.2%
same,inhibition,"[8]; cisplatin combo, at 0.5 µM",-22.6% and -41.3%
same,inhibition,"[8]; cisplatin combo, at 5 µM",-35.8% and -29.6%
same,inhibition,"[8]; measured here: 5 uM single agent, at 5 µM",-30.1% and -12.5%
same,inhibition,[9]; at 0.5 µM,-1.28% (inactive) and 4.59% (inactive)
same,inhibition,[9]; [21],-22.4% and 5.32%
same,inhibition,[9]; [24],19.1% and 22.6%
same,inhibition,[9]; [25],2.08% and 20.3%
same,inhibition,[10]; at 0.5 µM,23% (inactive) and 30.3% (inactive)
same,inhibition,"[10]; measured here: with BGB IC20, at 0.5 µM",21.6% and 26.9%
same,inhibition,"[10]; measured here: with BGB IC20, at 5 µM",61.8% and 92.6%
same,inhibition,"[10]; measured here: with cisplatin IC20, at 0.5 µM",14.2% and 23.1%
same,inhibition,"[10]; measured here: with cisplatin IC20, at 5 µM",54.6% and 74.3%
same,inhibition,"[10]; single agent, at 5 µM",73.7% and 82.2%
same,inhibition,[11]; at 0.5 µM,33.9% (inactive) and 38.3% (inactive)
same,inhibition,"[11]; measured here: combination with BGB at IC20, at 0.5 µM",21% and 37.5%
same,inhibition,"[11]; measured here: combination with cisplatin at IC20, at 0.5 µM",31% and 27.7%
same,inhibition,[12]; at 0.5 µM,48.5% (inactive) and 64.8% (inactive)
same,inhibition,"[12]; measured here: combo with BGB at IC20, at 0.5 µM",54.2% and 75.3%
same,inhibition,"[12]; measured here: combo with cisplatin at IC20, at 0.5 µM",40% and 68.2%
same,inhibition,[13]; at 0.5 µM,22.8% (inactive) and 41.7% (inactive)
same,inhibition,"[13]; measured here: inhibition with BGB combination, at 0.05 µM",12.4% and -1.23%
same,inhibition,"[13]; measured here: inhibition with cisplatin combination, at 0.05 µM",12.6% and 30.8%
same,inhibition,[14]; at 0.5 µM,-1.61% (inactive) and -19.6% (inactive)
same,inhibition,[14]; [24],1.34% and -24.5%
same,inhibition,[14]; [25],-27.5% and -11.4%
same,inhibition,[15]; at 0.5 µM,15.9% (inactive) and 17.6% (inactive)
same,inhibition,"[15]; measured here: BGB combination, at 0.5 µM",8.64% and 0.685%
same,inhibition,"[15]; measured here: BGB combination, at 5 µM",29.8% and 10.1%
same,inhibition,"[15]; measured here: cisplatin combination, at 0.5 µM",17.1% and 11.9%
same,inhibition,"[15]; measured here: cisplatin combination, at 5 µM",42.7% and 28.7%
same,inhibition,"[16]; BGB combination, concentration series, at 5 µM",33.2% and 41.4%
same,inhibition,[16]; at 0.5 µM,17% (inactive) and 31.1% (inactive)
same,inhibition,"[16]; cisplatin combination, concentration series, at 5 µM",31.9% and 22.9%
same,inhibition,[17]; at 0.5 µM,35.7% (inactive) and 41.9% (inactive)
same,inhibition,"[17]; measured here: combo with BGB IC20, at 0.5 µM",41.1% and 49.2%
same,inhibition,"[17]; measured here: combo with cisplatin IC20, at 0.5 µM",9.83% and 15.3%
same,inhibition,[18]; at 0.5 µM,-4.03% (inactive) and -7.21% (inactive)
same,inhibition,"[18]; cisplatin combination, at 0.5 µM",-3.29% and -12.5%
same,inhibition,"[18]; cisplatin combination, at 5 µM",4.08% and 10.3%
same,inhibition,"[18]; measured here: BGB IC40 combination 0.05 uM, at 0.05 µM",-1.66% and -25.1%
same,inhibition,"[18]; single agent, at 5 µM",-12.7% and -10.7%
same,inhibition,[19]; at 0.5 µM,32.3% (inactive) and -22.9% (inactive)
same,inhibition,"[19]; cisplatin combo, at 5 µM",15.5% and 7.73%
same,inhibition,"[19]; measured here: BGB IC40 combination, at 0.05 µM",-15.7% and -30.1%
same,inhibition,[19]; [24],27.9% and 2.02%
same,inhibition,"[19]; single agent, at 5 µM",-20% and -46.7%
same,inhibition,[20]; at 0.5 µM,32% (inactive) and 45.1% (inactive)
same,inhibition,[20]; [22],25.4% and 41.5%
same,inhibition,[20]; [23],33.8% and 46%
same,inhibition,"[20]; single agent, at 0.05 µM",23% and 12.8%
same,inhibition,"[20]; single agent, at 5 µM",88.5% and 95.5%
